Results from paper PMC5540273 (PLoS ONE, 2017).
Where “and” joins values, the source holds several entries; their conditions need not be identical. Equal values may be shown once. Read-outs that look alike come from different tables or passages of the source.

Key:
MERTK = details: concentration: 1 μM, replicates: in singlicate; n = 1
MET = details: concentration: 1 μM, replicates: in singlicate; n = 1
MINK = test system: T1, MINK; details: concentration: 1 μM, replicates: in singlicate, n = 1
T1 construct: gene MINK1

MKK7 = details: concentration: 1 μM, replicates: in singlicate, n = 1
MKNK1 = details: concentration: 1 μM, replicates: in singlicate; n = 1
MKNK2 = details: concentration: 1 μM, replicates: in singlicate, n = 1
MLCK = test system: T2, MLCK; details: concentration: 1 μM, replicates: in singlicate; n = 1
T2 construct: gene MYLK3

MLK1 = test system: T3, MLK1; details: concentration: 1 μM, replicates: in singlicate; n = 1
T3 construct: gene MAP3K9

MLK2 = details: concentration: 1 μM, replicates: in singlicate, n = 1
MLK3 = details: concentration: 1 μM, replicates: in singlicate, n = 1
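Further: KINOMEscan kinase panel screen.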

Row | SMILES | %Inh (MERTK) | %Inh (MET) | %Inh (MINK) | %Inh (MKK7) | %Inh (MKNK1) | %Inh (MKNK2) | %Inh (MLCK) | %Inh (MLK1) | %Inh (MLK2) | %Inh (MLK3) | %Inh (MINK; 1 µM) | %Inh (MKK7; 1 µM) | %Inh (MKNK2; 1 µM) | %Inh (MLK2; 1 µM) | %Inh (MLK3; 1 µM)
1 | CNc1nccc(-c2c(-c3ccc(F)cc3)ncn2CCCN2CCOCC2)n1 [SB-222516] | 19% | 3% | 15% | 0% | 3% | 0% | 1% | 33% | 10% | 0% |  |  |  |  | 
2 | CN1c2ccc(-c3ccc(C(=O)NCCO)cc3)cc2-c2[nH]ncc2S1(=O)=O | 0% | 2% | 46% | 0% | 0% | 0% | 0% | 29% | 27% | 18% |  |  |  |  | 
3 | COc1ccc(Nc2nccc(N3CCC(NC(=O)c4cccc(NC(C)=O)c4)C3)n2)cc1 (stereo not shown) [GSK1379732] | 24% | 0% | 17% | 0% | 0% | 12% | 31% | 0% | 0% | 12% |  |  |  |  | 
4 | Cc1ccc(O)cc1Nc1cc(C(F)(F)F)nc2ccc(-c3ccncc3)cc12 [GW630823] | 21% | 6% | 0% | 0% | 0% | 0% | 12% | 4% | 2% | 0% |  |  |  |  | 
5 | COc1ccc(-c2nc3n(c2-c2ccncc2)CCC3)cc1 [SKF-104493] | 0% | 0% |  |  | 0% |  | 0% | 0% |  |  | 5% and 19% | 14% and 19% | 19% and 0% | 0% and 4% | 9% and 24%
6 | Clc1cccc(-c2nc(Nc3ccncc3)c3ccccc3n2)c1 [GW873004] | 7% | 33% | 16% | 0% | 18% | 0% | 0% | 2% | 16% | 0% |  |  |  |  | 
7 | Nc1n[nH]c2nnc(-c3ccccc3)cc12 [SB-517389] | 13% | 0% | 23% | 0% | 77% | 12% | 86% | 0% | 0% | 0% |  |  |  |  | 
8 | O=C(c1ccc(-c2cc(-c3c[nH]nc3-c3ccccn3)ccn2)cc1)N1CCCC1 [GW792479] | 0% | 23% | 30% | 0% | 0% | 0% | 0% | 14% | 14% | 3% |  |  |  |  | 
9 | O=C(NCCCN1CCCC1=O)c1cnc(NCc2cc(Cl)ccc2Cl)nc1NC1CCNCC1 | 63% | 0% | 0% | 0% | 0% | 0% | 11% | 0% | 0% | 0% |  |  |  |  | 
10 | Cn1ccc2ncnc(Oc3ccc(NC(=O)Nc4cccnc4)c(Cl)c3)c21 | 6% | 15% | 0% | 0% | 10% | 0% | 0% | 14% | 2% | 0% |  |  |  |  | 
11 | COC(=O)c1cccc(NC(=O)NCCNc2ccnc(Nc3ccc(F)cc3)n2)c1 [GSK1379883] | 18% | 0% | 0% | 0% | 7% | 5% | 0% | 0% | 8% | 6% |  |  |  |  | 
12 | C[C@@H]1CCN(C(=O)CO)C[C@@H]1N(C)c1ncnc2[nH]ccc12 | 0% | 0% | 0% | 0% | 0% | 0% | 14% | 0% | 35% | 8% |  |  |  |  | 
13 | CCCc1ccc(S(=O)(=O)NC2CCN(c3ccnc(Nc4ccc(OC)cc4)n3)C2)cc1 (stereo not shown) [GSK1379737] | 16% | 0% | 0% | 0% | 0% | 6% | 11% | 0% | 0% | 4% |  |  |  |  | 
14 | Cl.Fc1ccccc1COc1ccc(Nc2ncnc3ccc(-c4nnc(C(F)(F)F)o4)cc23)cc1Cl [GW424170] | 10% | 0% | 0% | 0% | 0% | 0% | 0% | 0% | 0% | 3% |  |  |  |  | 
15 | CC(C)(C)OC(=O)NC1CCCN(c2cc(-c3ccc4c(N)n[nH]c4c3)nc(N)n2)C1 (stereo not shown) [GSK2286096] | 18% | 0% | 11% | 0% | 12% | 10% | 0% | 0% | 0% | 0% |  |  |  |  | 
16 | Clc1ccc(-c2cc(-c3c[nH]nc3-c3ccccn3)ccn2)cc1 [GW681251] | 27% | 0% | 78% | 30% | 0% | 3% | 0% | 0% | 0% | 0% |  |  |  |  | 
17 | c1ccc(-c2ccc3c(-c4ccnc(Nc5ccc6c(c5)OCCO6)n4)cnn3n2)cc1 [GW818941] | 58% | 100% | 0% | 21% | 0% | 2% | 4% | 12% | 39% | 28% |  |  |  |  | 

Row | SMILES | %Inh (MERTK) | %Inh (MET) | %Inh (MINK) | %Inh (MKK7) | %Inh (MKNK1) | %Inh (MKNK2) | %Inh (MLCK) | %Inh (MLK1) | %Inh (MLK2) | %Inh (MLK3) | %Inh (MINK; 1 µM) | %Inh (MKK7; 1 µM) | %Inh (MKNK2; 1 µM) | %Inh (MLK2; 1 µM) | %Inh (MLK3; 1 µM)
18 | CCc1nc(-c2cccc(N(C)S(=O)(=O)c3ccccc3)c2)c(-c2ccnc(Nc3ccc(N4CCN(C(C)=O)CC4)nc3)n2)s1 [GSK1645895] | 11% | 0% | 18% | 0% | 0% | 6% | 0% | 0% | 0% | 0% |  |  |  |  | 
19 | Nc1nc(-c2ccccn2)c(-c2ccnc3ccccc23)s1 [GW548057] | 2% | 0% | 56% | 14% | 1% | 0% | 0% | 0% | 0% | 0% |  |  |  |  | 
20 | O=C(Nc1ccccc1F)NC1CCN(c2ccnc(Nc3ccc(F)cc3)n2)C1 (stereo not shown) [GSK1379722] | 6% | 0% | 0% | 0% | 7% | 23% | 10% | 0% | 0% | 9% |  |  |  |  | 
21 | C[C@H]1CC[C@@H](C(=O)Nc2ccccc2)CN1c1cc(-c2ccc3c(N)n[nH]c3c2)nc(N)n1 [GSK2283293] | 11% | 100% | 17% | 0% | 0% | 3% | 0% | 0% | 0% | 0% |  |  |  |  | 
22 | FC(F)(F)c1cc(Nc2nccc(-c3c(-c4ccc(Cl)cc4)nn4ncccc34)n2)ccc1Cl [GW829351] | 11% | 0% | 0% | 0% | 0% | 0% | 10% | 0% | 4% | 0% |  |  |  |  | 
23 | Clc1cc(Nc2ncnc3cc[nH]c23)ccc1OCc1ccccn1 | 0% | 4% | 33% | 5% | 35% | 22% | 0% | 0% | 2% | 0% |  |  |  |  | 
24 | CN1CCC(n2cnc(-c3ccc(F)cc3)c2-c2ccnc(NC3CCNCC3)n2)CC1 [SB-229482] | 0% | 0% | 0% | 11% | 0% | 32% | 0% | 38% | 5% | 0% |  |  |  |  | 
25 | CNc1nccc(-c2c(-c3ccc(F)cc3)ncn2C2CCN(C)CC2)n1 [SB-222903] | 0% | 6% | 43% | 0% | 0% | 0% | 0% | 0% | 31% | 0% |  |  |  |  | 
26 | Cl.Cl.c1ccc(-c2cc3ccncc3cc2OC2CCNCC2)cc1 [GSK1122999] | 46% | 0% | 6% | 0% | 29% | 4% | 10% | 0% | 0% | 23% |  |  |  |  | 
27 | FC(F)(F)c1ccc(-c2cc(-c3c[nH]nc3-c3ccccn3)ccn2)cc1 [GW599550] | 0% | 14% | 75% | 0% | 7% | 0% | 7% | 10% | 0% | 21% |  |  |  |  | 
28 | Fc1ccc(-c2ncn(CCCNCc3ccccc3)c2-c2ccncc2)cc1 | 35% | 0% | 3% | 10% | 28% | 0% | 0% | 4% | 0% | 0% |  |  |  |  | 
29 | Cc1cc(N2CCC(NS(=O)(=O)c3ccc(F)cc3)CC2)nc(Nc2cccc(C#N)c2)n1.O=C(O)C(F)(F)F [GSK1653537] | 39% | 0% | 0% | 0% | 7% | 3% | 0% | 12% | 0% | 15% |  |  |  |  | 
30 | NC(=O)c1sc(-n2cnc3ccccc32)cc1OCc1ccccc1F [GSK1024306] | 32% | 20% | 1% | 0% | 10% | 0% | 0% | 9% | 0% | 7% |  |  |  |  | 
31 | OCCOCCn1ccc2ncnc(Nc3ccc(Oc4cccc(Cl)c4)c(Cl)c3)c21 | 0% | 0% | 0% | 0% | 0% | 3% | 0% | 0% | 37% | 22% |  |  |  |  | 
32 | Fc1cccc(COc2ccc(Nc3ncnc4sc(-c5ccc[nH]5)cc34)cc2Cl)c1 [GW707818] | 10% | 0% | 16% | 8% | 12% | 2% | 0% | 7% | 0% | 2% |  |  |  |  | 
33 | Cc1ccc(C)c(NC(=O)NCCNc2ccnc(Nc3ccc(F)cc3)n2)c1 [GSK1379878] | 2% | 0% | 0% | 0% | 0% | 0% | 0% | 0% | 0% | 4% |  |  |  |  | 
34 | COc1ccc(-c2oc3ncnc(N)c3c2-c2ccc(OC)cc2)cc1 [SB-589132] | 29% | 0% | 0% | 0% | 25% | 41% | 23% | 0% | 0% | 0% |  |  |  |  | 
